Measured values taken from paper PMC4336329 (PLoS ONE, 2015).
Screen size: about 310,000 compounds; about 2,200 (0.71%) showed an effect of 50% or more. Effects have a minus sign here. The sample as a whole holds a higher share of strong results than the screen did.

Target: human ether-à-go-go-related gene (hERG) potassium channel (human, UniProt Q12809)
Assay: primary screen, population patch clamp on CHO cells stably expressing hERG; higher = less effect of the substance

Chain of human ether-à-go-go-related gene (hERG) potassium channel (Q12809 whole entry, looked up): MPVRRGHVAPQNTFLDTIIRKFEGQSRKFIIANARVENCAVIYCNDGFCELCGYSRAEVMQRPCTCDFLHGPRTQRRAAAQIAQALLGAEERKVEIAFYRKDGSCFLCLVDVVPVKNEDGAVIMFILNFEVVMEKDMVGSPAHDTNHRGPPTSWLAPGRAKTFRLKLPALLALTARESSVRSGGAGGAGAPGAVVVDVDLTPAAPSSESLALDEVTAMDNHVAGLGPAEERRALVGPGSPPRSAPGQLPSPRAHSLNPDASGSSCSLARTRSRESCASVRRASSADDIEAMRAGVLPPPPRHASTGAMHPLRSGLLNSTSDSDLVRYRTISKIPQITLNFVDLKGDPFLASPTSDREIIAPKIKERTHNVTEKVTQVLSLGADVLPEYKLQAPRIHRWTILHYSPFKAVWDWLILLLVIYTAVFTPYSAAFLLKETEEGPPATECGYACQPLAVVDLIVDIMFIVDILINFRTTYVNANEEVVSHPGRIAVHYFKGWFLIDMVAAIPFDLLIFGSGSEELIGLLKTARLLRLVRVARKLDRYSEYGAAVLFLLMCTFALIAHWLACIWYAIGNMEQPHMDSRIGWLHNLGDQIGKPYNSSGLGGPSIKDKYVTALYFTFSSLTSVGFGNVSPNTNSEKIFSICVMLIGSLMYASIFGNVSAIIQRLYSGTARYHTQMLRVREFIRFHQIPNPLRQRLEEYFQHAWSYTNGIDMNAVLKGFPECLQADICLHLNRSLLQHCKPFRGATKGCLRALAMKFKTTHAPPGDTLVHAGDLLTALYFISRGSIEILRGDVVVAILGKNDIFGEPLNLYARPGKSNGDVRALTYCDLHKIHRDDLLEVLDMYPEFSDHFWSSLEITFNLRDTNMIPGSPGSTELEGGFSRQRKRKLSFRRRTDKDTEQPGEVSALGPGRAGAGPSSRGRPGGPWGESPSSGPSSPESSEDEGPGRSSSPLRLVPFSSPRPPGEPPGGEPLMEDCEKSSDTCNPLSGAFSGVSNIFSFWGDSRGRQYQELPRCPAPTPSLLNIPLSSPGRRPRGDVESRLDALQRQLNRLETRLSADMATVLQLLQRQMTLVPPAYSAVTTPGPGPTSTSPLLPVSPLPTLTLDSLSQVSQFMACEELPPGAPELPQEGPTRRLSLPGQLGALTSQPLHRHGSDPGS

Compound | hERG current change (%, negative = inhibition) at 1uM [%]
CCOC(=O)c1cnc2ccc(OC)cc2c1NCc1ccccc1 | -33.4
CN1/C(=C/C=N/n2cnnc2)C(C)(C)c2ccccc21 | 7.04
COc1cccc(CN2CC(C(=O)N3CCCC3)CCC2=O)c1 (stereo not shown) | 10.9
S=C(Nc1ccc(Cl)cc1)N(CCCN1CCOCC1)Cc1ccco1 | -8.98
CCc1ccc2c(CN3CCOCC3)cc(=O)oc2c1 | -4.5
CCOC(=O)c1c(CN2CCN(c3ccccc3)CC2)oc2ccc(O)cc12 | 12.6
CCC1CCCCN1CC(=O)c1ccc(OC(F)F)cc1 (stereo not shown) | -80.2
COc1c(/C=N/NC(=O)c2ccccc2O)c(CCN(C)C(C)=O)cc2c1OCO2 | 8.13
CCOCCCNC(=S)Nc1ccc2nc(N3CCN(CC)CC3)cc(C)c2c1 | 10.7
CCN(CC)CCN1C(=O)c2ccccc2NC1c1ccc(F)cc1 (stereo not shown) | -30.5
CC(=O)Nc1ccc(N/C=C(\C#N)S(=O)(=O)c2ccc(Cl)cc2)cc1 | 11.1
OC1(c2ccccc2)c2ccccc2-c2ncccc21 (stereo not shown) | 5.63
Cc1ccc(C(=O)Cn2c(=N)n(CCN3CCOCC3)c3ccccc32)cc1.[Br-] | -20.3
Cc1ccc(N2C(=O)C(CN3CCOCC3)C2c2ccccc2)cc1 (stereo not shown) | -1.12
Cc1ccsc1C(=O)C1CCCN(Cc2ccccc2O)C1 (stereo not shown) | -3.16
O=C(Nc1ccc(F)cc1)N(Cc1cccs1)Cc1cc2cc3c(cc2[nH]c1=O)OCO3 | 16.6
O=C(N/N=C/c1cc(Br)c(O)c(Br)c1)c1cccnc1 | 18.5
Cl.OC(COCc1ccccc1)CN1CCN(Cc2ccc3c(c2)OCO3)CC1 (stereo not shown) | -0.707
CCOC(=O)C(=O)NC(C)CCc1ccccc1 (stereo not shown) | 9.43
COc1ccc(CCNC(=O)c2ccc3nc(N4CCOCC4)sc3c2)cc1OC | 4.99
COc1ccc(CN2CCC(CO)(Cc3ccccc3C(F)(F)F)CC2)c(F)c1 | -53
COc1ccc(N2CCN(C(=O)c3cccc(NC(=O)c4ccco4)c3)CC2)cc1 | -8.07
COc1ccccc1NC(=O)Nc1ccc(N2CCOCC2)cc1 | 10.4

Compound | hERG current change (%, negative = inhibition) at 1uM [%]
O=C1NC(=Nc2cccc([N+](=O)[O-])c2)SC1(CO)CO | 2.12
Cn1c(SCC(=O)Nc2ccccc2)nnc1-c1ccc(NC(=O)CCc2ccccc2)cc1 | 6.68
COCCN1CCN(C(=O)C2CCC(=O)N(Cc3ccccc3F)C2)CC1 (stereo not shown) | 9.05
COc1cccc(/C=C/C(=O)Nc2ccc3c(c2)OCCO3)c1OC | 15.5
Cc1cccc(-n2c(SCC(=O)Nc3nonc3C)nnc2-c2ccoc2C)c1 | -81.9
O=C1CC(Nc2ccc(N3CCOCC3)cc2)C(=O)N1c1ccccc1F (stereo not shown) | 3.19
CCC12CCCN3CCc4c(n(c5ccccc45)C(O)(C(=O)OC)C1)C32 (stereo not shown) | -2.18
CCC(=O)N1CCN(c2ccc(Cl)cc2NC(=O)c2ccc([N+](=O)[O-])o2)CC1 | 0.198
C/C(=N/NC(=O)CN1CCN(Cc2ccccc2)CC1)c1ccc([N+](=O)[O-])cc1 | -72.9
CCCC1CC(C)(c2csc(Nc3ccc(OCC)cc3)n2)OC1=O (stereo not shown) | -0.99
CCn1c2ccc(C)cc2c2nnc(SCCN3CCOCC3)nc21 | 4.8
CCCN1CCN(C(=O)c2ccc(-c3ccc([N+](=O)[O-])cc3)o2)CC1 | -70.1
COC(=O)CCNC(=O)Cc1c(C)n(C(=O)c2ccc(Cl)cc2)c2ccc(OC)cc12 | 8.1
CNC(=S)N(CCc1c(C)[nH]c2ccc(C)cc12)Cc1ccco1 | -2.69
OC(COC(c1ccccc1)c1ccccc1)CN1CCN(c2ccccn2)CC1 (stereo not shown) | -73.5
Cl.O=C(O)CN1C2=NCCCN2c2ccccc21 | 15.8
O=C(Nc1ccc(N2CCN(C(=O)c3cccs3)CC2)cc1)c1ccc(Br)o1 | -52.7
O=C(NC1CCN(Cc2ccccc2)CC1)C1CCCN(c2nnc(-n3cccc3)s2)C1 (stereo not shown) | -65.2
Cc1cc(C(=O)N2CCCC(N3CCN(c4ccc(F)cc4)CC3)C2)no1 (stereo not shown) | -19.1
COc1ccccc1C(=O)Nc1ccnn1C1CCN(Cc2csc(C(C)=O)c2)CC1 | -50.9
CNC(=S)Nc1cc(C(=O)N2CCCC2)ccc1N1CCCC1 | 2.01
CC(Nc1nc(N2CCCCC2)nc2ccccc12)c1ccccc1 (stereo not shown) | -14.4
COc1ccc(C2CC(=O)C(C=NCCN3CCN(C(=S)Nc4ccccc4)CC3)=C(O)C2)cc1OC (stereo not shown) | 1.75

Compound | hERG current change (%, negative = inhibition) at 1uM [%]
CC(C)CCC(CCN1CCOCC1)c1ccc2c(c1)OCO2.Cl (stereo not shown) | -76.8
COc1ccc2[nH]cc(C(=O)CN(C)CCc3ccc(OC)c(OC)c3)c2c1 | -60.6
C/C(=N\NC(=O)CN1CCN(Cc2ccccc2)CC1)c1cccs1 | -2.13
Cc1ccc(NC(=O)CN(C)C(=O)CSc2nc(C)cs2)cc1 | 3.7
COc1ccc(C[C@H]2CN3C(=NC[C@@H]3C(C)C)N2C[C@H](C)NC(=O)c2ccc(C)c(Br)c2)cc1 | -41.9
O=C(CN1C(=O)C2CC=CCC2C1=O)N1CCN(c2ccc([N+](=O)[O-])cc2)CC1 (stereo not shown) | -64.2
Cn1c(=O)n(C)c2cc(S(=O)(=O)NCC(=O)O)ccc21 | 4.84
CCOC(=O)C1CCN(C/C=C/c2ccccc2[N+](=O)[O-])CC1 | -57
Cc1ccc2[nH]c(=O)c(CN(Cc3nnnn3Cc3ccccc3)C3CCCC3)cc2c1 | 11.9
Cc1ccsc1/C=N/Nc1ncnc2nc[nH]c12 | -2.18
COc1ccc(CCNC(=O)c2cc([N+](=O)[O-])ccc2N2CCOCC2)cc1 | 1.7
Cc1ccc(CNC(=O)c2nn(C)c(C)c2[N+](=O)[O-])cc1 | 5.74
CC[C@]12CCCN3CCc4c(n(c5ccccc45)C(=O)C1)[C@@H]32 | -70.5
COc1ccc(NC(=S)N(CCCN2CCOCC2)C(C)c2cc3cccc(OC)c3o2)cc1 (stereo not shown) | 3.7
CC(C)CNC1=CC(=O)CC(c2ccco2)C1 (stereo not shown) | 14.5
Cc1cc(NC(=O)c2cc3cccc([N+](=O)[O-])c3[nH]2)ccc1F | 11.5
COc1cc(C(=O)NC2CCCCC2)ccc1OC1CCN(C(C)=O)CC1 | 11.4
COc1cc2c(cc1OC)C(=S)NC(C)(C)C2 | 14.8
CC(C)(C)OC(=O)NCCCCCc1nnc(SCc2ccc(F)cc2)o1 | 3.71
CC(=O)c1ccc(C(=O)NC2CC(C)(C)Cc3c2cnn3-c2ccccc2)cc1 (stereo not shown) | 5.88
CC1CCN(CCCn2c(=S)[nH]c3ccccc3c2=O)CC1 | -13.5
CN(C(=O)c1cccs1)c1ccc(OCC(=O)N2CCC(C(N)=O)CC2)cc1 | 25.6
COc1cc(Br)c(C(=O)c2nccc3cc(OC)c(OC)cc23)cc1OC | 10.6

Compound | hERG current change (%, negative = inhibition) at 1uM [%]
CS(=O)(=O)Cc1cccc(C(=O)NC2CCSc3ccccc32)c1 (stereo not shown) | 16.3
COc1ccc([N+](=O)[O-])cc1N(CC(O)CN1CCCCC1)S(=O)(=O)c1ccccc1 (stereo not shown) | 2.16
OCCC1CN(CCCc2ccccc2)CCN1CCc1ccccc1 (stereo not shown) | -32.3
O=C1c2ccsc2SCCN1Cc1cccc(Cl)c1 | 8.86
CCOc1ccccc1NC(=O)CSc1nnc(-c2ccco2)o1 | 8.2
O=C(O)C=C(Br)Br | 7.58
CS(=O)(=O)N1CCN(c2ccccc2NC(=O)c2cc(Br)ccc2Cl)CC1 | -1.64
COc1ccc(Cl)cc1N/C(N)=N/c1nc(C)cc(=O)[nH]1 | 12.3
Cc1cc(CSc2ccccc2C(=O)O)on1 | 11.6
CCN(CC)CCC(c1ccc2c(c1)OCO2)c1c(O)cc(OC)cc1OC (stereo not shown) | -73.4
Cc1ccccc1C(=O)Nc1ccnn1C1CCN(Cc2cccnc2)CC1 | -48.9
Cc1ccc(OCC(O)Cn2c3ccccc3c3ccccc32)cc1 (stereo not shown) | 16.8
CCOC(=O)c1ccc(CSc2nnc(N)s2)cc1 | 5.39
N=c1c(C(=O)NCCN2CCOCC2)cc2c(=O)n3ccccc3nc2n1CCc1ccccc1 | -33.1
O=C(CC1NCCNC1=O)Nc1cccc([N+](=O)[O-])c1 (stereo not shown) | 6.97
O=C(COc1ccc(Br)cc1F)NC1CCN(Cc2ccccc2)CC1 | -64.8
CCOC(=O)c1c(NC(=O)c2ccccc2C(=O)O)sc2c1CCCC2 | 16.3
CCN1CCN(c2ncnc3sc(C(=O)Nc4ccccc4F)c(C)c23)CC1 | -50.9
COCC(=O)N1CCCC(C(=O)c2ccc(-c3ccccc3)cc2)C1 (stereo not shown) | 0.927
COc1ccc(/C=C(/NC(=O)c2ccc([N+](=O)[O-])cc2)C(=O)NC(C)(C)C)cc1 | -10.7
Cc1cccc(S(=O)(=O)Nc2ccc(-c3ccc4nncn4n3)cc2)c1 | -85.6
OCC1(Cc2cccc(F)c2)CCN(Cc2cccc3nccnc23)CC1 | -19.8
